Results on eight compounds are retold here after PubChem BioAssay (NCI).

Compounds without any hit were thinned out: in the full panel of roughly 83,000, 20% have a hit.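 Activity criterion: percent growth below 10, measured after cells in 96-well plates were exposed to a single compound concentration for 48 hours.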 Values without a mark were called inactive. Active and inactive are the calls of the source.

What all share (assay): NCI-60 one-dose screen, 48 h (100 = growth as untreated, 0 = no growth, -100 = all killed)
Holding throughout (conditions): 10 µM unless noted

The subject of assay [1] is NCI-H23 lung.
Assay [2] has as its system NCI-H226 lung.
Assay [3] relates to NCI-H322M lung.
Assay [4] deals with HOP-62 NSCLC.
The subject of assay [5] is NCI-H460 lung.
Assay [6] relates to HOP-92 NSCLC.
In assay [7] the test system is NCI-H522 lung.
Assay [8] concerns A549/ATCC NSCLC.
For assay [9], the system named is 786-0 renal.
In assay [10] the test system is COLO 205 colon.
Assay [11] concerns DU-145 prostate.
In assay [12] the test system is K-562 leukemia.
Assay [13] has as its system MALME-3M melanoma.
Assay [14] concerns MDA-MB-231 breast.
For assay [15], the system named is RXF 393 renal.
Assay [16] deals with SF-268 CNS.
Assay [17] has as its system SF-295 CNS.
Assay [18] concerns UACC-257 melanoma.
The subject of assay [19] is M14 melanoma.

As for `COc1cnc2c(c1)C(=O)c1c-2n(CCCN2CCN(C)CC2)c(=O)c2cc([N+](=O)[O-])ccc12`, the growth in [1] is -46.4% (active); in assay [2], 79.3%; in [3], -56.9% (active); in [4], -61.3% (active); in assay [5] it was -74.5% (active); in [6] it was -57.7% (active). Also, the growth in assay [7] was -37.6% (active); in assay [8], -78.9% (active); in assay [9] it was -87.1% (active); in assay [10], -5.87% (active); in assay [11], -42.5% (active); in [12], -50.8% (active). Also, the growth was -72.9% (active) in assay [13]; -72.3% (active) in assay [14]; 84.2% in [15]; -60.7% (active) in assay [16]; -80.8% (active) in [17]; -37.6% (active) in [18]. For the same compound, the growth in [19] was -85.2% (active).

On to `CCN(C(=O)CN1CCN(c2cc3c(cc2F)c(=O)c(C(=O)O)cn3CC)CC1)c1nc(-c2ccccc2)cs1`, for which the growth was 9.94% (active) in [1]; 18.2% in [2]; 17.7% in [3]; 15.5% in assay [4]; 5.71% (active) in [5]; -31.8% (active) in assay [6]. Further, the growth in assay [7] is -15.4% (active); in assay [8], 4.66% (active); in [9] it was 14.3%; in [10], -51.9% (active); in [11], 23.3%; in assay [12] it was 12.3%. In addition, the growth was -5.46% (active) in assay [13]; 6.19% (active) in [14]; 4.13% (active) in assay [15]; 22.7% in assay [16]; -17.5% (active) in [17]; -9.83% (active) in assay [18]. Further, the growth in [19] is 18.3%.

Regarding `CC/C=C\C[C@H](O)C/C=C1/C(=O)C=C[C@@H]1C/C=C\CCCC(N)=O`, the growth in assay [1] was -38.3% (active); in assay [2], -39.7% (active); in assay [3], 29.7%; in assay [4], -15.6% (active); in assay [5], -9.93% (active); in assay [6] it was 37.6%. Moreover, the growth was -19.3% (active) in assay [7]; -23.5% (active) in assay [8]; -24.2% (active) in [9]; -27.8% (active) in assay [10]; 18.8% in assay [11]; -1.14% (active) in assay [12]. Further, the growth was -14.8% (active) in [13]; 20.4% in [14]; -81% (active) in [15]; 27.3% in assay [16]; -22.2% (active) in [17]; -11.7% (active) in assay [18]. In addition, the growth in assay [19] was 1.88% (active).

For `CC(C)[C@H]1COC(=O)N1[C@@H]1C(=O)N([C@@H](CCC(=O)N2CCN(C3CCCC3)CC2)C(=O)N[C@@H]2CCCc3ccccc32)[C@@H]1/C=C/c1cccc(Br)c1`, the growth is 64.7% in [1]; 74% in [2]; 39.3% in [3]; 59.5% in [4]; 31.6% in assay [5]; 44.7% in [6]. In addition, the growth in assay [7] was 27.4%; in assay [8], 25.7%; in assay [9], 44.3%; in assay [10] it was 24%; in assay [11], 40.5%; in assay [12] it was 41.9%. For the same compound, the growth was 13.1% in assay [13]; 26.3% in assay [14]; 53.3% in [15]; 8.27% (active) in [16]; 51.5% in [17]; -34.6% (active) in assay [18]. In addition, the growth in assay [19] was 25.8%.

Consider `COc1cc(/C=N/N(C)C)ccc1O`, for which the growth in assay [1] was 105%; in assay [2] it was 91.5%; in [3], 99.1%; in assay [4], 91.4%; in assay [5], 105%; in assay [6], -18.7% (active). Also, the growth in [7] was 87.7%; in [8], 84.1%; in [9], 109%; in assay [10], 108%; in [11] it was 110%; in [12], 101%. Further, the growth in assay [13] was 105%; in assay [14], 93.1%; in assay [15], 105%; in assay [16], 101%; in assay [17], 104%; in [18], 89.1%. The growth in [19] was 108%.

Consider `CC/C=C\C[C@H](F)C/C=C1/C(=O)C=C[C@@H]1C/C=C\CCCC(=O)O`, for which the growth in assay [1] is 62.7%; in assay [2] it was 104%; in assay [3], 93.6%; in [4], 111%; in [5], 50.6%; in assay [6], 109%. Also, the growth in assay [7] was 31%; in assay [8], 68.3%; in [9], 82.4%; in assay [10] it was 48.5%; in assay [11], 66.3%; in assay [12], 10.3%. Further, the growth is 59.2% in assay [13]; 73% in assay [14]; 75% in assay [15]; 82.3% in assay [16]; 96.2% in [17]; 49.7% in assay [18]. Also, the growth in [19] is 32.1%.

For `O=C1c2cc3c(cc2-c2c1c1cc(Cl)c(Cl)cc1c(=O)n2C[C@H](O)CO)OCO3`, the growth in [1] is -55.7% (active); in assay [2] it was -62% (active); in assay [3] it was -16% (active); in assay [4], -54.3% (active); in [5], -0.391% (active); in [6], -31.9% (active). Also, the growth is -29% (active) in assay [7]; -47.3% (active) in [8]; -44.3% (active) in [9]; -39.4% (active) in assay [10]; -14.6% (active) in [11]; 7.53% (active) in assay [12]. The growth in [13] is -37.4% (active); in assay [14], 0.134% (active); in [15], -69% (active); in assay [16], -2.79% (active); in assay [17], -47% (active); in [18], -52.9% (active). Besides, the growth in assay [19] is -16.3% (active).

Turning to `Nc1ccc2c(c1)C(=O)NC2=O`, the growth in assay [1] is 91.7%; in [2] it was 96.2%; in assay [3], 108%; in [4] it was 93.1%; in assay [5], 103%; in assay [6], 151%. Moreover, the growth in assay [7] is 99.3%; in [8], 105%; in assay [9] it was 110%; in [10] it was 106%; in assay [11], 110%; in assay [12], 100%. The growth is 90.5% in assay [13]; 101% in assay [14]; 115% in [15]; 92.5% in assay [16]; 101% in assay [17]; 98.6% in assay [18]. Besides, in assay [19], the growth is 99.4%.
